GLP1R cytotox – qHTS of GLP-1 Receptor Inverse Agonists: Cytotox Screen | Potency, µM (series often up to 38.3 µM), for inactives: at the top dose activity change, negative = inhibition, hits mostly inhibitors | AID 624418, 2012 | actives 0.13% (n = 410,000) | HEK293 cAMP-luciferase reporter cells, luminescence, 24 h;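 further: loss of luciferase light is scored as toxicity; potency means the concentration at half of the fitted maximal effect; on the % scale 0 is the no-effect control and ±100 the full control effect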
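MLSMR compounds, 24 hr on cells at 37 deg C/5% CO2; luminescence after luciferase reagent (12 min RT). Inhibition counted as the undesired cytotoxic outcome.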
GLP1R ag – qHTS of GLP-1 Receptor Agonists. Potency, µM (top dose mostly 45.6 µM), for inactives: top-dose activation, usual class: activators. HEK293 GLP-1R CRE-luciferase, luminescence, 4-6 h; cells express a hypersensitive GLP-1R form. Glucagon-like peptide 1 receptor (Homo sapiens), P43220. actives 0.007% (n = 380,000); further: potency means the concentration at half of the fitted maximal effect; % of control where 0% means no effect
TRHR PAM – qHTS for Small Molecule Agonists and Allosteric Enhancers of Human TRH Receptor: Primary Screen for Enhancers | TRHR cells, fluo-8 calcium fluorescence, EC20 TRH enhancement | Thyrotropin-releasing hormone receptor (Homo sapiens), P34981 | enhancement, % at 2 µM | actives 0.66% (n = 360,000); in the data active means enhancement above about 30%; further: 0% is about no effect
Target sequence (P34981 whole entry, looked up): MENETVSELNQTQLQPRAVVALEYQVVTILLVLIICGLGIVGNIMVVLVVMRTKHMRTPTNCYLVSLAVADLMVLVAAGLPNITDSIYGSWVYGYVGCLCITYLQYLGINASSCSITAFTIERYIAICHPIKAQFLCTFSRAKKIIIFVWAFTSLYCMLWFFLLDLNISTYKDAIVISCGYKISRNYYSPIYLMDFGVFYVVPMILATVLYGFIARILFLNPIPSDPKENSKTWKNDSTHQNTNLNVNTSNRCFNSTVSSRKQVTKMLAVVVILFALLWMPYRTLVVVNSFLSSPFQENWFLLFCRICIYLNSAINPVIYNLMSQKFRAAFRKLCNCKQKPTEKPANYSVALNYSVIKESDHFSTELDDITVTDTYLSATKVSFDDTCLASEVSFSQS
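Enhancer read-out: after compound pinning and an initial kinetic agonist-mode read, an EC20 of TRH (10 nM final) was injected and fluo-8 calcium signal (Ex 480/Em 530) followed at 1 s/cycle for 100 cycles in TRHR-expressing cells.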
PTHR1 agonist – qHTS for PTHR1 Agonists: Primary Screen; Parathyroid hormone/parathyroid hormone-related peptide receptor (Homo sapiens), Q03431; HEK293 GP2 PTHR1 cells, GloSensor cAMP luminescence, 1 h; Potency, µM (titrated, usually from 115 µM), for the others: at the top dose activation, actives largely listed as activators; actives 0.075% (n = 410,000); further: potency means the concentration at half of the fitted maximal effect; nearly all actives have a fitted effect of over 55% in size
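HEK-293-derived GP2 cells expressing PTHR1 and a GloSensor cAMP reporter, 3,000/well, plated overnight, given luciferin plus IBMX (each 0.5 mM as added) for 1 h at 37 °C, then compound for 1 h at 37 °C. Luminescence was read after 15 min at room temperature.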
GLP-1R inv ag – qHTS of GLP-1 Receptor Inverse Agonists (Inhibition Mode); Glucagon-like peptide 1 receptor (Homo sapiens), P43220; Potency, µM (highest dose often 38.3 µM), for inactives: top-dose activity change, negative = inhibition, usual class: inhibitors; actives 1.6% (n = 410,000); HEK293 GLP-1R CRE-luciferase, luminescence, 24 h; GLP-1R form is constitutively active; further: potency means the concentration at half of the fitted maximal effect; on the % scale 0 is the no-effect control and ±100 the full control effect; nearly all actives have a fitted effect of over 55% in size
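qHTS in 1536-well format: reporter HEK293 cells expressing constitutive GLP-1R activity in DMEM + 10% Nu serum, 24 hr with compounds at 37 deg C, luminescence read after 12 min with detection reagent.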
TRHR agonist – qHTS for Small Molecule Agonists and Allosteric Enhancers of Human TRH Receptor: Primary Screen for Agonists. Thyrotropin-releasing hormone receptor (Homo sapiens), P34981. TRHR cells, calcium flux fluo-8, FDSS agonist mode. activation, % at 2 µM. actives 0.18% (n = 360,000). AID 493084, 2011; in the data active means activation above about 30%; further: 0% is about no effect
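TRHR-expressing cells, plated overnight in medium with 10% serum, were loaded with fluo-8 calcium dye at room temperature. After a 10 s baseline, library compound was pin-added and calcium release was recorded kinetically (ex 480/em 530) as agonist response.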
* hit, by the source's call; i = inactive; ? = inconclusive; . = no result shown; [ ] = remark or other dose. An excerpt weighted towards active compounds, which were near 2.4% of everything screened. Unless noted, the call rests on the fitted dose curve; in most records, active means well fitted curve in the direction sought with a large enough effect; inconclusive means small, poorly fitted or top-dose-only effect, or another doubt; inactive means no such curve, though single readings can be large; an effect the other way counts as inactive or inconclusive.

SMILES	GLP1R cytotox	GLP1R ag	TRHR PAM	PTHR1 agonist	GLP-1R inv ag	TRHR agonist
CC(=O)N1c2ccc(S(=O)(=O)N3CCC(C(=O)N4CCCC(C)C4)CC3)cc2CC1C (configuration not stated)	-3%	5%	-4	i	4%	0
CCOC(=O)C1CCCN(Cc2ccc3c(c2)OCO3)C1 (configuration not stated)	4%	2%	-5	i	0%	1
Cc1c(NS(=O)(=O)c2cccc(C(=O)NCc3ccncc3)c2)c(=O)n(-c2ccccc2)n1C	-9%	-2%	-1	i	5%	0
COc1ccc(CCNC(=O)c2cccc(S(=O)(=O)N3CCCCC3)c2)cc1	-16%	2%	-3	-29%	?	-1
CCc1cccc(NC(=O)c2ccc3c(c2)c(C)c(C)n3Cc2ccc(F)cc2)c1	-19%	.	2	i	10µM*	0
COc1ccccc1S(=O)(=O)Nc1ccc(S(=O)(=O)Nc2nccs2)cc1	-12%	5%	-5	-4%	10%	0
CCc1nc2ccc(C(=O)Nc3ccc4c(c3)OCO4)cc2nc1CC	-7%[7.66 µM]	3%	39*	-46%	-1%[7.66 µM]	0
Cc1[nH]c2ccccc2c1/C=N/Nc1ccc([N+](=O)[O-])cc1	?	4%	9	-5%	2.8µM*	38*
O=C1CN(C(=O)c2ccc(Br)o2)C(c2ccc(F)cc2)c2cc(Cl)ccc2N1 (configuration not stated)	-11%	-4%	3	6%[57.5 µM]	3.5µM*	-1
O=C(CSc1ccc(-c2ccc(Cl)cc2)nn1)N1CCCc2ccccc21	-4%	0%	-6	-39%	?	2
COc1cccc(OC)c1C(=O)OCC(=O)N(C)c1ccccc1	0%	2%	12	i	3%	-2
COc1ccc(-n2nc(C(=O)NCC(=O)NCC3COc4ccccc4O3)c3ccccc3c2=O)c(OC)c1 (configuration not stated)	-16%	-2%	33*	-26%	0%	0
O=C(CC(CC(=O)c1ccccc1)c1ccccn1)c1ccccc1	-1%	14%	.	-10%	10µM*	.
COc1ccc(CN2CCC(N(CCc3ccccc3)Cc3ccccc3)CC2)c(OC)c1	?	4%	1	-56%	3.2µM*	0
Cc1cccc(C(=O)NC(=S)NNC(=O)c2ccc(Cl)cc2)c1	-21%	-14%	4	-10%	-19%	29
CCCn1nc(C(=O)Nc2nc(-c3ccccn3)cs2)c2ccccc2c1=O	5µM*	-5%	2	-20%	?	0
CC(C)CNC(=S)N1CCC(Cc2ccccc2)CC1	?	0%	10	-9%	3.2µM*	0
O=C(C1CCCCC1)N(Cc1cccnc1)c1nc2ccc(F)cc2s1	0%	.	-1	-2%	11µM*	0
Cc1ccc(C(=O)NCC(c2ccco2)N2CCc3ccccc32)cc1 (configuration not stated)	8%	-2%	-5	-7%	10µM*	0
COc1ccccc1C1c2ccc3ccccc3c2Oc2ncn(CCN(C)C)c(=N)c21 (configuration not stated)	?	22%	-1	i	2.8µM*	4
CN(C)S(=O)(=O)c1ccc2c(c1)/C(=C/c1cc3c([nH]1)CCCC3)C(=O)N2	-12%	18%	-2	-21%	13%	69*
CCOc1ccccc1N1CCN(c2ncnc3scc(-c4ccc(OC)cc4)c23)CC1	-23%	-1%	0	-79%	?	0
COc1ccc(OCC(=O)c2c(O)c3ccccc3oc2=O)cc1	-1%	-8%	0	18µM*	0%	0
S=C(NCc1ccco1)N1CCN(c2ccc(Cl)cc2)CC1	3%	13%	40*	-85%	?	-2
O=C(NNC(=O)c1cccs1)c1ccc(F)cc1	-6%	5%	36*	i	4%	0
SMILES	GLP1R cytotox	GLP1R ag	TRHR PAM	PTHR1 agonist	GLP-1R inv ag	TRHR agonist
Cc1ccc2[nH]c(CCN(C)C)c(CN3CCOCC3)c2c1	-3%	-8%	-2	-22%	-10%	2
Cc1ccccc1NC(NC(=O)c1cccs1)C(Cl)(Cl)Cl (configuration not stated)	-7%	-13%	-10	-25%[57.5 µM]	7.9µM*	5
O=C(CCCn1c(=O)[nH]c2ccccc2c1=O)N1CCN(c2ccccn2)CC1	-28%	-4%	1	i	-16%	0
O=C(CN1C(=O)C2C3C=CC(C3)C2C1=O)Nc1ccc(F)cc1 (configuration not stated)	7%	-4%	6	4%	10%	0
COc1cccc(NC(=O)c2cc(CN3CCOCC3)on2)c1	-2%	.	-2	i	3%	0
COc1ccccc1S(=O)(=O)Nc1ccc(-c2nnc3n2CCCCC3)cc1	-1%	-10%	7	-12%[57.5 µM]	12%	-1
O=c1[nH]c2ccccc2nc1/C=C(\O)c1cccs1	2%	3%	6	i	13%	115*
COc1cc(Br)cc(/C=N/NC(=O)Cc2ccc(C(F)(F)F)cc2[N+](=O)[O-])c1O	0.5µM*	2%	1	0%	?	0
Cn1c2ccsc2c2ncn(Cc3ccc(F)cc3)c(=O)c21	.	13%	36*	-12%	.	0
O=C(Cn1cncn1)NCc1ccccc1Br	-3%	-2%	-1	29%[57.5 µM]	-2%	1
Cc1ccc(CNc2oc(-c3ccco3)nc2S(=O)(=O)c2ccccc2)cc1	-6%	10%	0	-5%[57.5 µM]	10µM*	0
COc1ccc(C(OC(=O)c2ccco2)C(=O)NC2CCCC2)cc1OC (configuration not stated)	-20%	2%	-1	-2%	2%	0
COc1ccc(OC)c(NC(=S)NCCC(c2ccccc2)c2ccccc2)c1	-20%	2%	.	-34%	8.9µM*	.
CC(C)CNC(=O)c1nc(-c2ccccc2)n(-c2ccccc2)n1	-9%	4%	10	-9%[57.5 µM]	13µM*	-3
CCCCCCCCCCCCCCCC[n+]1cccc2ccccc21	?	-18%	13	-7%	?	0
O=C(Nc1cccc(OCc2cc(=O)n3c4c(sc3n2)CCCC4)c1)c1ccc(F)cc1	2%	2%	4	-34%	9%	-2
